According to publication PMC7862700, “An all-to-all approach to the identification of sequence-specific readers for epigenetic DNA modifications on cytosine”:

Legend:
Test in all cases: DAPPL (digital affinity profiling via proximity ligation, sequencing); 10 mM Tris-HCl pH 7.5, 50 mM NaCl, 1 mM DTT, 4% glycerol, room temperature, 30 min; GST-TFs on glutathione beads, 16-mer random dsDNA library, 0.1% formaldehyde crosslink after washing; high values mean tight binding
[1] = biological target: T1, FLI1 (Homo sapiens, UniProt Q01543 1-452); conditions: protein: recombinant; tags: N-terminal GST; dsDNA, one strand shown
T1 sequence: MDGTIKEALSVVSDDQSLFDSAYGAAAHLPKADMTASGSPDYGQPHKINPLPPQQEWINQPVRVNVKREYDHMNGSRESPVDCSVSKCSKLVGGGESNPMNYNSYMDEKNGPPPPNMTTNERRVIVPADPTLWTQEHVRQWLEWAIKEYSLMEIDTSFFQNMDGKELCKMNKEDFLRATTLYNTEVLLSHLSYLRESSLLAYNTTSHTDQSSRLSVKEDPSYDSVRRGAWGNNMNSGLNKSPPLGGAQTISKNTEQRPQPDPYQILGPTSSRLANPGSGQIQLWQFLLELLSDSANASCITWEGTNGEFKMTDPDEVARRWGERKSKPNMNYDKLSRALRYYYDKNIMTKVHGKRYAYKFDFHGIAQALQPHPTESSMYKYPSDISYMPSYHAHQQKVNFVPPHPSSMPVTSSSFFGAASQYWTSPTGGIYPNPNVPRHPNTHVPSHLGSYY
Outline: (§1)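 Pools were built from human transcription factors expressed in yeast as GST fusions, captured on glutathione beads and DNA-barcoded, along with a tag-only sample. Incubation with 200 nmole of a 16-mer random double-stranded DNA library lasted 30 min at room temperature in Tris/NaCl/DTT/glycerol buffer, and was followed by washing, 0.1% formaldehyde crosslinking, proximity ligation, PCR amplification and Illumina NextSeq500 sequencing. Binding signal is the quotient of each hexamer's read frequency for a factor and its frequency for the tag-only sample.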

[2] = biological target: T2, ELK1 (Homo sapiens, UniProt P19419 1-428); conditions: protein: recombinant; tags: N-terminal GST; dsDNA, one strand shown
T2 sequence: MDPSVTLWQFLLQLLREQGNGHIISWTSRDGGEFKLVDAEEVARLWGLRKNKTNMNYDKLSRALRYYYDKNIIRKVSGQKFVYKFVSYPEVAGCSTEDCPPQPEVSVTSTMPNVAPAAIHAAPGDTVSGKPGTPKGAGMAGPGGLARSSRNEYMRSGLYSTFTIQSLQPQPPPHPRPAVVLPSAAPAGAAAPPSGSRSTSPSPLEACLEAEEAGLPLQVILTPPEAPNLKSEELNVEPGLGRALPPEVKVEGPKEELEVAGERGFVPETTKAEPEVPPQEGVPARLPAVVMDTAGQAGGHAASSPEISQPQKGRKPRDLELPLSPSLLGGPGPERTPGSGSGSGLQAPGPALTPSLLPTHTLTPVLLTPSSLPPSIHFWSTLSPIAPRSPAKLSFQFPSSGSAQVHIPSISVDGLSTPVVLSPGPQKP
Outline: as §1

[3] = biological target: T3, GABPA (Homo sapiens, UniProt Q06546 1-454); conditions: protein: recombinant; tags: N-terminal GST; dsDNA, one strand shown
T3 sequence: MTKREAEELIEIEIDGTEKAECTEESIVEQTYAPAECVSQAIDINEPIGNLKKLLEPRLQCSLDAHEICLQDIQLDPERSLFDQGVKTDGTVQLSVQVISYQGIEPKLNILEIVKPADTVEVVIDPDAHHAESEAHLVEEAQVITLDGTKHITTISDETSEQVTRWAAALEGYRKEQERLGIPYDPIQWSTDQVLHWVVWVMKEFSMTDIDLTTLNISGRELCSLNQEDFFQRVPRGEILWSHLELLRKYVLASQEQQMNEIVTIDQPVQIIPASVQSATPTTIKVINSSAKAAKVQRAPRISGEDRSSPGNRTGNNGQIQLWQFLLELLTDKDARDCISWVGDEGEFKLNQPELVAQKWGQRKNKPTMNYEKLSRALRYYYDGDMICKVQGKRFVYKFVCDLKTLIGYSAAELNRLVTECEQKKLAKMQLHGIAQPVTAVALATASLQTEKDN
Outline: as §1

[4] = biological target: T4, ERG (Homo sapiens, UniProt P11308 1-479); conditions: protein: recombinant; tags: N-terminal GST; dsDNA, one strand shown
T4 sequence: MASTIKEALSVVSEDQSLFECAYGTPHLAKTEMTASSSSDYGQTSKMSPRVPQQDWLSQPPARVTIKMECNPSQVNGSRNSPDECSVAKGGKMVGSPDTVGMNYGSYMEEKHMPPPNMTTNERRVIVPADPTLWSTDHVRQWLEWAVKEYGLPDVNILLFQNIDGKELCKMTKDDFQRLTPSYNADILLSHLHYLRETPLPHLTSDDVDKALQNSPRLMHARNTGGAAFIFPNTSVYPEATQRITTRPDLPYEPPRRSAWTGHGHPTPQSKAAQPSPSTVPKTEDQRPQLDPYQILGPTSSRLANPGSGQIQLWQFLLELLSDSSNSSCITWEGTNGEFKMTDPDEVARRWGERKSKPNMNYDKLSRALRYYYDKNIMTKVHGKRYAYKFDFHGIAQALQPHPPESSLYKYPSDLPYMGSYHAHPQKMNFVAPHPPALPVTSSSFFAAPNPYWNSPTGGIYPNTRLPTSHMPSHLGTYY
Outline: as §1

[5] = biological target: ELF1 (Homo sapiens, UniProt P32519 1-619); conditions: protein: recombinant; tags: N-terminal GST; dsDNA, one strand shown
Outline: as §1

[6] = biological target: T5, EHF (Homo sapiens, UniProt Q9NZC4 1-300); conditions: protein: recombinant; tags: N-terminal GST; dsDNA, one strand shown
T5 sequence: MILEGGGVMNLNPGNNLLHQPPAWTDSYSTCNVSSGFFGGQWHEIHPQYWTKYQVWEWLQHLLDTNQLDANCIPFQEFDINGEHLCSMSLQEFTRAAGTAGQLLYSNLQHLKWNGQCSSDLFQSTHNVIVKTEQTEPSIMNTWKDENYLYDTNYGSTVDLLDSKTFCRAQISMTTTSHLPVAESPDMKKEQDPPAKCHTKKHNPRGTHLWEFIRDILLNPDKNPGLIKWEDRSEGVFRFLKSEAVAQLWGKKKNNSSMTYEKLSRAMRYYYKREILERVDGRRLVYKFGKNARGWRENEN
Outline: as §1

[7] = biological target: SPI1 (Homo sapiens, UniProt P17947 1-270); conditions: protein: recombinant; tags: N-terminal GST; dsDNA, one strand shown
Outline: as §1

[8] = biological target: SPIB (Homo sapiens, UniProt Q01892 1-262); conditions: protein: recombinant; tags: N-terminal GST; dsDNA, one strand shown
Outline: as §1

[9] = biological target: T6, ELK3 (Homo sapiens, UniProt P41970 1-407); conditions: protein: recombinant; tags: N-terminal GST; dsDNA, one strand shown
T6 sequence: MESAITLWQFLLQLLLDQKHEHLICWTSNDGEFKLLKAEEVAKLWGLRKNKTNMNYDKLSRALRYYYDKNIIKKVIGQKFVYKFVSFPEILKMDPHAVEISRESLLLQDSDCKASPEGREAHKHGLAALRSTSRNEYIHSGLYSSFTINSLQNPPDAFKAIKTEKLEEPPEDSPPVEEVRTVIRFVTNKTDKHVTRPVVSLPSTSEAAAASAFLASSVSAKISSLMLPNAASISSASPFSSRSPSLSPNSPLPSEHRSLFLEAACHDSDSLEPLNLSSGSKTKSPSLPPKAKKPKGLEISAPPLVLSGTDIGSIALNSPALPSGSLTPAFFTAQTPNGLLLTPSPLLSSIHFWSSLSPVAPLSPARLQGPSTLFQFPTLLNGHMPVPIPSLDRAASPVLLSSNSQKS
Outline: as §1

[10] = biological target: T7, FEV (Homo sapiens, UniProt Q99581 1-238); conditions: protein: recombinant; tags: N-terminal GST; dsDNA, one strand shown
T7 sequence: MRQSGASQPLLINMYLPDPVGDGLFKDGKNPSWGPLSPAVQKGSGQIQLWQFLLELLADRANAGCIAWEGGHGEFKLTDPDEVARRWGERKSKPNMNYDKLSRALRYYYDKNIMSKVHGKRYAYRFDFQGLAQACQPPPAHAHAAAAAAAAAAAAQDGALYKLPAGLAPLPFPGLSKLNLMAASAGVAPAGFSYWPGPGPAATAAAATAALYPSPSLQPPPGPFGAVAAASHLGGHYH
Outline: as §1

[11] = biological target: ETV5 (Homo sapiens, UniProt P41161 1-510); conditions: protein: recombinant; tags: N-terminal GST; dsDNA, one strand shown
Outline: as §1

[12] = biological target: HSF1 (Homo sapiens, UniProt Q00613 1-529); conditions: protein: recombinant; tags: N-terminal GST; chain copies: 3; dsDNA, one strand shown
Outline: as §1

[13] = biological target: T8, SPIC (Homo sapiens, UniProt Q8N5J4 1-248); conditions: protein: recombinant; tags: N-terminal GST; dsDNA, one strand shown
T8 sequence: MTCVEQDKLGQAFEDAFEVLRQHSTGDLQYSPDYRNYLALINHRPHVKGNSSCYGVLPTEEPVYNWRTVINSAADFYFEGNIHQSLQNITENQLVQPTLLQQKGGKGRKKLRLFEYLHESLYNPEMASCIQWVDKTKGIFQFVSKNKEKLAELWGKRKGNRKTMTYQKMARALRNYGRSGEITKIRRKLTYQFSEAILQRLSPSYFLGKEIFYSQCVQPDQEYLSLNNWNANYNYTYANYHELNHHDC
Outline: as §1

[14] = biological target: ELF4 (Homo sapiens, UniProt Q99607 1-663); conditions: protein: recombinant; tags: N-terminal GST; dsDNA, one strand shown
Outline: as §1

[15] = biological target: T9, ELK4 (Homo sapiens, UniProt P28324-2 1-405); conditions: protein: recombinant; tags: N-terminal GST; dsDNA, one strand shown
T9 sequence: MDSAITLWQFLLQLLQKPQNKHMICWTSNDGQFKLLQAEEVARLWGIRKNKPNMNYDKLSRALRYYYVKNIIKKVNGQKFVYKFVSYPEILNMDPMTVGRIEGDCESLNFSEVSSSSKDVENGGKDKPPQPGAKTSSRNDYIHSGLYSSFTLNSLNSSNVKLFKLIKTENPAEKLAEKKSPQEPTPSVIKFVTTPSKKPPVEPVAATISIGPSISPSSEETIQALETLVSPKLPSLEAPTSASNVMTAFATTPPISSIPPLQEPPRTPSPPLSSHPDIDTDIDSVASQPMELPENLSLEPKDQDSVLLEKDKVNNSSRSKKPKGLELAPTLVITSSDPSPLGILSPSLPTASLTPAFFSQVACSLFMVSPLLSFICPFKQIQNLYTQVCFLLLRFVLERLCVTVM
Outline: as §1

[16] = biological target: T10, ETV2 (Homo sapiens, UniProt O00321 1-342); conditions: protein: recombinant; tags: N-terminal GST; dsDNA, one strand shown
T10 sequence: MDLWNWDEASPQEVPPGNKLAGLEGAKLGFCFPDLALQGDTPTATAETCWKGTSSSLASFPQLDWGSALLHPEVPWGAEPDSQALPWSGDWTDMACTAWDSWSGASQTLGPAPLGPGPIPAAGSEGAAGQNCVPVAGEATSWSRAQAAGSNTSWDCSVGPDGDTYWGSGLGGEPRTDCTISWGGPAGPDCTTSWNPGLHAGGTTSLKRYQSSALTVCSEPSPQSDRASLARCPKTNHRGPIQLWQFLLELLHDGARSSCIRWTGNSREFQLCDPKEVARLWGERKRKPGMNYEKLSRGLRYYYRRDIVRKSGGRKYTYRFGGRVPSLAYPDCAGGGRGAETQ
Outline: as §1

[17] = biological target: T11, ELF3 (Homo sapiens, UniProt P78545 1-371); conditions: protein: recombinant; tags: N-terminal GST; dsDNA, one strand shown
T11 sequence: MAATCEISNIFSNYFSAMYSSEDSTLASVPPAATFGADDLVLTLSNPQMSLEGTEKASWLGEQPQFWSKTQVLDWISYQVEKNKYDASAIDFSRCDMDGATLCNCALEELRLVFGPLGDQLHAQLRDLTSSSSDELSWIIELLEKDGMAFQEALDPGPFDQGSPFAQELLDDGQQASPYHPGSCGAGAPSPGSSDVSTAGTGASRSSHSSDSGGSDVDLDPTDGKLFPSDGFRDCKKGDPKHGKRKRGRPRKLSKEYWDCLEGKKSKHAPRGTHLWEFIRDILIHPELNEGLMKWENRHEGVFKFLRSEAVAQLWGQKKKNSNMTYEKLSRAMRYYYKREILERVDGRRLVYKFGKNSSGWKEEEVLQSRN
Outline: as §1

[18] = biological target: CRX (Homo sapiens, UniProt O43186 1-299); conditions: protein: recombinant; tags: N-terminal GST; dsDNA, one strand shown
Outline: as §1

[19] = biological target: ETV1 (Homo sapiens, UniProt P50549 1-477); conditions: protein: recombinant; tags: N-terminal GST; dsDNA, one strand shown
Outline: as §1

HSF1, sequence (Q00613 whole entry): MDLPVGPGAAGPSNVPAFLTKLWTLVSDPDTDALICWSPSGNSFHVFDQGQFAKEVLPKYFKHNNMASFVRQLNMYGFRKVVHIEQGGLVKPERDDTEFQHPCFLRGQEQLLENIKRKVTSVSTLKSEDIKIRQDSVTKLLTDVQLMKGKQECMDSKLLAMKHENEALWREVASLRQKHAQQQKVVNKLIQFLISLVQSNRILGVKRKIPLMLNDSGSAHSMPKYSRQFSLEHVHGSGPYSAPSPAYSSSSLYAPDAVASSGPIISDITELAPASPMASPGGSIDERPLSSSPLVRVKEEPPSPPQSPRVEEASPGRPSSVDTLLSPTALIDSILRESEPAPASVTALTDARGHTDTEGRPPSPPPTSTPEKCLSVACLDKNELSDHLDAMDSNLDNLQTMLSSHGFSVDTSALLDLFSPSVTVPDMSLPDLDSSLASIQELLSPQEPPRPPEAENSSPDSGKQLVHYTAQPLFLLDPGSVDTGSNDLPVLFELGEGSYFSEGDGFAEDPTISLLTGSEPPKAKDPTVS
CRX, sequence (O43186 whole entry): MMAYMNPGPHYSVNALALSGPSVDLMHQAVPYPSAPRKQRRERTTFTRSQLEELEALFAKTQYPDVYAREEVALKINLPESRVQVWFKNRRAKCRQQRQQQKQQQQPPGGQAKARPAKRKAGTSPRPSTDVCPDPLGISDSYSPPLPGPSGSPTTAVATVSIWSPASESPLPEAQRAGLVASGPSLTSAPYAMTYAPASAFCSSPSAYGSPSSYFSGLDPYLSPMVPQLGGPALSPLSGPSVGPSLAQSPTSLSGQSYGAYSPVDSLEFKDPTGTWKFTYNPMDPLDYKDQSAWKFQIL
ETV1, sequence (P50549 whole entry): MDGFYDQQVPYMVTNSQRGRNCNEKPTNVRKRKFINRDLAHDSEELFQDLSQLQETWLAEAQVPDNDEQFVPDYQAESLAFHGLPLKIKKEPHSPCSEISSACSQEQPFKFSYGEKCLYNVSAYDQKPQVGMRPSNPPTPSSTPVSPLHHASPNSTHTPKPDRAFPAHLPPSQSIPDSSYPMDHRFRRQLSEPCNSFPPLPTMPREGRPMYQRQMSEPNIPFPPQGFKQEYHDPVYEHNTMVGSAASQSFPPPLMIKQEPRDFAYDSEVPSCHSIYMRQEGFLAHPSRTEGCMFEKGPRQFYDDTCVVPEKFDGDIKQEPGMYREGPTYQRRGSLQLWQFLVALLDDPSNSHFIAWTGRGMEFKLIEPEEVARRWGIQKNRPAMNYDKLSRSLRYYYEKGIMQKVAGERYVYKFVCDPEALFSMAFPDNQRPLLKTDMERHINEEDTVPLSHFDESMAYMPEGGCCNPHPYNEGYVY
ELF4, sequence (Q99607 whole entry): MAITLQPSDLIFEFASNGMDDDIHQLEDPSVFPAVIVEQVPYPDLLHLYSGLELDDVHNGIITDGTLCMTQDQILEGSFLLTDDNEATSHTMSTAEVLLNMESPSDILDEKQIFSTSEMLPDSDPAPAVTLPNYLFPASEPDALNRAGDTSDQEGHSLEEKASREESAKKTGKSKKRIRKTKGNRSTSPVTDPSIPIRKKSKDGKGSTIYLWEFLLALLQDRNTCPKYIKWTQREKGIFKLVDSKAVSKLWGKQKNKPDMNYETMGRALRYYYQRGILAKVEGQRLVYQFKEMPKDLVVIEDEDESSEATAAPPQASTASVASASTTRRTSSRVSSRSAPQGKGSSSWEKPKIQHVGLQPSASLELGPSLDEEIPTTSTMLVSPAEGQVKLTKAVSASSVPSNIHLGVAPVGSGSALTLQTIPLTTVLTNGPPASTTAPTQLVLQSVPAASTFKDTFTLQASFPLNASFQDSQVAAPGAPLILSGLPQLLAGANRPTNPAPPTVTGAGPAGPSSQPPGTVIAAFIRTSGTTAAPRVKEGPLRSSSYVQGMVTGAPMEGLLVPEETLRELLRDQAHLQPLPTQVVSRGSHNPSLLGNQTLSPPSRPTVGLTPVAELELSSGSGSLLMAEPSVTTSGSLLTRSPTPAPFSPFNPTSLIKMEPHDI
ELF1, sequence (P32519 whole entry): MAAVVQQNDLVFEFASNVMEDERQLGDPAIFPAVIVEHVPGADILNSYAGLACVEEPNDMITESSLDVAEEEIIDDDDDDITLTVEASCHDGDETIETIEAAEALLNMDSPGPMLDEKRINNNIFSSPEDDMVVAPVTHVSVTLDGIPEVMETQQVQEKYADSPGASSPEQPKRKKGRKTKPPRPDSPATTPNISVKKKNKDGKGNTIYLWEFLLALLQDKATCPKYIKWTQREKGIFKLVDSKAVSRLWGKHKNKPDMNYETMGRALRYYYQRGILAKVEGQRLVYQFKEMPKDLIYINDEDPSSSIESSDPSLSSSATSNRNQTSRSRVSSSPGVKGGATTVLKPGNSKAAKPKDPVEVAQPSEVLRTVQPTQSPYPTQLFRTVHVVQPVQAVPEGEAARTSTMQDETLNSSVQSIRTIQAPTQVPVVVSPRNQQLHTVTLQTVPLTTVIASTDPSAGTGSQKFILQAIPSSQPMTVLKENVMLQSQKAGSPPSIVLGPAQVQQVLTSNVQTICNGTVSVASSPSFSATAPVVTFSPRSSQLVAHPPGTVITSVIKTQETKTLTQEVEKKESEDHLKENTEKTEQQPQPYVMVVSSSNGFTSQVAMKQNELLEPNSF
SPIB, sequence (Q01892 whole entry): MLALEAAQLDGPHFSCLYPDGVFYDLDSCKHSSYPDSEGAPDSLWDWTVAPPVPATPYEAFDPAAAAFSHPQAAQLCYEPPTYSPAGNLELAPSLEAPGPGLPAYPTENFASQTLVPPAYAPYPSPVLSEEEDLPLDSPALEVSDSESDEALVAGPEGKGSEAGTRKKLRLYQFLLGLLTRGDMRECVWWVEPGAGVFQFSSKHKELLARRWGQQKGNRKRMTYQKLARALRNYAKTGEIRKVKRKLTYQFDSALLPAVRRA
ETV5, sequence (P41161 whole entry): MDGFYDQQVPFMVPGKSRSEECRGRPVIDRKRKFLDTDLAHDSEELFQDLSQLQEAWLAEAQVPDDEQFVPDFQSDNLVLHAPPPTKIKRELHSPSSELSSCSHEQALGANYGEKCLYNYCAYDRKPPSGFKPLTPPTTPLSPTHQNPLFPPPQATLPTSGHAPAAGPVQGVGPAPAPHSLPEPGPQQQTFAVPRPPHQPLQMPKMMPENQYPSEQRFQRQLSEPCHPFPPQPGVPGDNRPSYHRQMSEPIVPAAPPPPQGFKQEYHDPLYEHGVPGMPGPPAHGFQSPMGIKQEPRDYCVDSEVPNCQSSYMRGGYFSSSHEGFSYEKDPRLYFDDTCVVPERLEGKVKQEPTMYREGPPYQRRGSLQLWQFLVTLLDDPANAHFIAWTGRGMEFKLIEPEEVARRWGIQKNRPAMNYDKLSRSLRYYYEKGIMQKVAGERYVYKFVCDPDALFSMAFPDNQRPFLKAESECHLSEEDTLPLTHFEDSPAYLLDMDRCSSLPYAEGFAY

TGTTAC
binding signal [1]: 1.49 fold enrichment (6-mer frequency, TF over GST control) | binding signal [2]: 1.55 fold enrichment (6-mer frequency, TF over GST control) | binding signal [3]: 1.39 fold enrichment (6-mer frequency, TF over GST control) | binding signal [4]: 1.49 fold enrichment (6-mer frequency, TF over GST control) | binding signal [5]: 1.43 fold enrichment (6-mer frequency, TF over GST control) | binding signal [6]: 1.53 fold enrichment (6-mer frequency, TF over GST control) | binding signal [7]: 1.36 fold enrichment (6-mer frequency, TF over GST control) | binding signal [8]: 1.43 fold enrichment (6-mer frequency, TF over GST control) | binding signal [9]: 1.53 fold enrichment (6-mer frequency, TF over GST control) | binding signal [10]: 1.4 fold enrichment (6-mer frequency, TF over GST control) | binding signal [11]: 1.47 fold enrichment (6-mer frequency, TF over GST control) | binding signal [12]: 1.12 fold enrichment (6-mer frequency, TF over GST control) | binding signal [13]: 1.42 fold enrichment (6-mer frequency, TF over GST control) | binding signal [14]: 1.47 fold enrichment (6-mer frequency, TF over GST control) | binding signal [15]: 1.51 fold enrichment (6-mer frequency, TF over GST control) | binding signal [16]: 1.58 fold enrichment (6-mer frequency, TF over GST control) | binding signal [17]: 1.39 fold enrichment (6-mer frequency, TF over GST control) | binding signal [18]: 1.19 fold enrichment (6-mer frequency, TF over GST control) | binding signal [19]: 1.4 fold enrichment (6-mer frequency, TF over GST control)
